Assay outcomes deposited in PubChem BioAssay by The Scripps Research Institute Molecular Screening Center.
Only some compounds are listed: those with a hit (about 3.4% of all), similar ones and a draw of the others.
FBW7 act: human FBW7 E3 ligase activation, primary screen; Q969H0; AlphaScreen FBW7–phospho-cyclin E peptide binding, activator screen; normalized activity (activation), % at 26.1 µM; hit rate 0.13% among 650,000; in the data active = normalized activity above about 1.9%;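 note: purified mutant Fbw7 with reduced substrate affinity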
GPR151 ag: human GPR151 activation; AID 1508602; activation, % at 11.2 µM; hit rate 1% among 650,000; Q8TDV0; PathHunter beta-arrestin GPR151 cells, luminescence; in the data active = activation above about 4.9%
Target sequence (Q8TDV0 whole entry, looked up): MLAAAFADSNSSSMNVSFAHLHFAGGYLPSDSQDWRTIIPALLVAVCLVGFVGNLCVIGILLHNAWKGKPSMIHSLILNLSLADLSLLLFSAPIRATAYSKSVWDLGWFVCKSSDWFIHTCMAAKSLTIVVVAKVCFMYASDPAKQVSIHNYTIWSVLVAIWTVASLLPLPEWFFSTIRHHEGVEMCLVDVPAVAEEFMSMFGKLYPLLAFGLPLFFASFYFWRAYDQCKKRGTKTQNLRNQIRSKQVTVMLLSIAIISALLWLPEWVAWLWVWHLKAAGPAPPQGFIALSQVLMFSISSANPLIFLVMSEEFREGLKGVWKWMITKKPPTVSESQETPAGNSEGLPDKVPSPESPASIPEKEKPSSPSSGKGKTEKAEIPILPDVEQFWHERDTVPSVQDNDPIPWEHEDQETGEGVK
MITF inh: inhibitors of human MITF | O75030 | AID 1259374 | AlphaScreen MITF homodimerization, bead proximity signal | inhibition, % at 2.6 µM | hit rate 0.91% among 650,000; in the data active = inhibition above about 50%
TEAD-YAP block: TEAD-YAP interaction inhibition. HEK-TIYL cells, TEAD-Gal4/YAP UAS-luciferase luminescence. inhibition, % at 9.12 µM. hit rate 1.4% among 640,000. AID 1259422; in the data active = inhibition above about 32%
GPR151 confirm: human GPR151 activation, confirmation screen; shares compounds with GPR151 ag; activation, % at 11.2 µM; 6,700 tested, under 10 active; GPR151 PathHunter beta-arrestin cells, luminescence, 90 min; % of EA-reagent control over plate median;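 active = mean percent activation across replicates above the confirmation screen cutoff of 4.91%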
GPR119 counter: counter-screen for GPR151 activators: effect on human GPR119 | activation, % at 11.2 µM | shares compounds with GPR151 ag | hit rate 0.3% among 6,700 | GPR119 PathHunter beta-arrestin cells, luminescence, 90 min; 0 = compound-well median, 100 = enzyme-acceptor control;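 active = mean percent activation in the counterscreen above 29.09%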;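 note: counterscreen on off-target GPR119 to flag nonselective hits from the GPR151 activator screen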
Numbers stand for hits; i = inactive; nt = no result shown; ! = a repeat was not active.

SMILES	FBW7 act	GPR151 ag	MITF inh	TEAD-YAP block	GPR151 confirm	GPR119 counter
CCOC(=O)C1CCCN(Cc2csc(C)c2C)C1 (stereo not given)	i	i	i	i	nt	nt
CCCCN(C)c1nnc(NC(=O)Nc2ccc(Cl)cc2)s1	i	7.5	i	i	i	i
O=C1Nc2ccccc2Oc2cc([N+](=O)[O-])cc(Oc3ccc(Br)cc3)c21	i	11.2	i	i	i	i
Cn1c(SCC(=O)Nc2ccc3nc(SCC(=O)c4ccc(Cl)cc4)sc3c2)nnc1-c1ccc(N)cc1	29	5.5	i	i	i	i
O=C(Nc1nc(-c2ccc(Cl)cc2)cs1)c1c(F)cccc1F	i	i	i	i	nt	nt
CC1Sc2cc(S(=O)(=O)CCC(=O)NC3CCCC(C)C3C)ccc2NC1=O (stereo not given)	i	5.1	i	i	i	i
O=C(c1cccc(F)c1)N1CCN(Cc2ccccn2)CC1	i	i	i	i	nt	nt
CCOc1ccc(CNC(=O)CCCn2sc3ccccc3c2=O)cc1	i	i	i	i	nt	nt
O=c1c2cnn(-c3ccccc3)c2ncn1C/C=C/c1ccccc1	i	8.3	i	i	i	i
Cc1ccc(-n2c(C)c3c(C)nnc(C)c3c2C)cc1N	i	5.3	i	i	i	i
COc1ccc(COC(=O)C2=C(C)NC3=C(C(=O)CCC3)C2c2ccccc2[N+](=O)[O-])cc1 (stereo not given)	i	i	i	i	nt	nt
C/C(=N/NC(=O)COc1cccc(Cl)c1)c1cccc([N+](=O)[O-])c1	i	6.6	i	i	i	i
CCCCOC(=S)SCc1ccc(Cl)s1	i	6.4	i	i	i	i
CCOC(=O)N1CCc2c(sc(NC(=O)/C=C/c3ccc([N+](=O)[O-])cc3)c2C#N)C1	i	i	i	i	nt	nt
Cc1nn(-c2ccccc2)c(Cl)c1/C=C1\SC(=S)NC1=O	i	5.3	i	i	i	i
CCCCNC(=O)CSc1nc2ccccc2n1S(=O)(=O)c1ccc(OC)cc1	i	i	i	i	nt	nt
COCc1ccc([C@@H]2C[C@H]3CN(c4ccccc4)C(=O)[C@]34CCCN24)o1	i	5.6	i	i	i	i
CC(C)C1=CC(=Nc2ccc(S(N)(=O)=O)cc2)C=C(C(C)C)C1=O	i	14.4	i	i	i	i
Cc1cccc(N2N=C(c3ccccc3)CC2=O)c1C	i	8.8	i	i	i	i
O=C(COc1ccc(Br)cc1)Nc1ncc(Cc2ccc(F)cc2)s1	i	6.2	i	i	i	i
O=C1C(=O)N(CCc2ccc(O)cc2)C(c2ccccc2F)/C1=C(/O)c1ccccc1 (stereo not given)	i	i	i	i	nt	nt
C#CCOc1ccc2c(c1)c(C(=O)OCC)c(C)n2-c1ccc(N(CC)CC)cc1	i	i	i	i	nt	nt
COc1cccc(NC(=S)NCc2cccnc2)c1	i	6.1!	i	i	i	i
COc1ccc(Cl)cc1C(=O)Nc1c2c(nn1-c1ccc(C)cc1C)CS(=O)(=O)C2	i	5.3	i	i	i	i
O=C1CCCN1CCCNc1nc(NCCCN2CCCC2=O)c2ncn(C3CCCCC3)c2n1	i	i	i	i	nt	nt
SMILES	FBW7 act	GPR151 ag	MITF inh	TEAD-YAP block	GPR151 confirm	GPR119 counter
CC(C)(C)C(=O)COC(=O)CCC(=O)c1cccs1	i	6.1	i	i	i	i
COc1ccc(C(C)=O)cc1CSc1nc2ccccc2c(=O)n1CCC1=CCCCC1	i	i	i	i	nt	nt
COc1ccccc1/C=N/NC(=O)c1ccccc1O	i	7.1	i	i	i	i
C/C=C/C(=O)OCC(=O)Nc1nc2c(F)c(F)c(F)cc2s1	i	i	i	i	nt	nt
CC(C)CNC(=O)c1c(-c2ccccc2)nc2ccccn12	i	i	i	i	nt	nt
CC(C)c1ccc(N(CC(=O)N2CCN(c3ccc(F)cc3)CC2)S(C)(=O)=O)cc1	i	i	i	i	nt	nt
COc1ccc(CN2CCN(C(=O)c3ccco3)CC2)c(OC)c1OC	i	i	i	i	nt	nt
O=C1C(=O)N(CCCn2ccnc2)C(c2ccc([N+](=O)[O-])cc2)/C1=C(/O)c1ccc(Br)cc1 (stereo not given)	i	i	i	i	nt	nt
COc1ccc(/C(O)=C2\C(=O)C(=O)N(c3ccc(C(=O)O)cc3)C2c2ccccc2)cc1 (stereo not given)	i	9.3	i	i	i	i
CN1CCCN(Cc2ccc(Cl)c(Cl)c2)CC1	i	i	i	i	nt	nt
Nc1cccc(-c2cnn3c(N4CCN(c5ccccn5)CC4)ccnc23)c1	i	i	i	i	nt	nt
CCN(CC)c1ccc(/C=C2/SC(N3CCOCC3)=NC2=O)cc1	i	i	i	i	nt	nt
COc1ccc(CCNc2ncnc3c2cnn3C)cc1OC	i	i	i	i	nt	nt
COc1ccc(C(=O)N/N=C/c2cccc(OC)c2O)cc1	i	i	i	i	nt	nt
Cc1ccc(C)c(OCCCN2CCN(C)CC2)c1Cl	i	i	i	i	nt	nt
COc1ccc(C(=O)NC2CC2)cc1OC1CCN(C2CCC2)CC1	i	7.0	i	i	i	i
NC1=NC(=O)/C(=C/c2ccc(-c3ccccc3)o2)S1	i	i	i	i	nt	nt
Cc1cc(Br)ccc1NC(=O)c1ccc(C#N)cc1F	i	13.3	i	i	i	i
CCCCC(=O)Nc1nnc(S(=O)(=O)N(C)c2cccc(C)c2)s1	i	6.7	i	i	i	i
CC(=NCCCn1cnc2c1c(=O)n(C)c(=O)n2C)N(C)C	i	6.4	i	i	i	i
COc1ccc(-c2noc(N3CCCC(C(=O)Nc4ccccc4OC)C3)n2)cc1 (stereo not given)	i	10	i	i	i	i
O=C(Nc1nc(-c2ccccn2)cs1)c1ccccc1[N+](=O)[O-]	i	5.4	i	54	i	i
CC(=O)Nc1ccc(NS(=O)(=O)c2ccc([N+](=O)[O-])cc2)cc1	i	17.5	i	i	i	i
COCCNC(=O)C(=O)NCc1ccc(OC)cc1	i	i	i	i	nt	nt
CCc1c(C)nc2cc(-c3cccs3)nn2c1N1CCC(O)CC1	i	6.2	i	i	i	i
SMILES	FBW7 act	GPR151 ag	MITF inh	TEAD-YAP block	GPR151 confirm	GPR119 counter
Cc1ccc2c(NC(=O)c3ccc(Cl)cc3)noc2n1	i	7.1	i	i	i	i
COc1cc(NC(=O)Cc2ccc(F)cc2)c(OC)cc1Cl	i	5.0	i	i	i	i
O=S(=O)(c1ccc(Br)cc1)N1CCN(Cc2ccc(F)cc2)CC1	i	i	i	i	nt	nt
CCCc1cc(=O)[nH]c(SCC(=O)Nc2cc3c(cc2C(C)=O)OCO3)n1	i	6.3	i	i	i	i
COc1cccc(C(=O)OCc2cccc([N+](=O)[O-])c2)c1	i	6.9	i	i	i	i
CCOc1ccc(NC2=CC(=O)C=CC2=O)cc1	i	5.8	i	i	i	i
CC(=O)c1nc2ccccc2n1S(=O)(=O)c1ccc(Cl)cc1	i	5.2	i	i	i	i
